In ChEMBL document CHEMBL2218924, “A broad activity screen in support of a chemogenomic map for kinase signalling research and drug discovery” (Biochem J, 2013) one finds residual activity data, which are given here for 19 molecules.

For this test, the target named is PAS domain-containing serine/threonine-protein kinase (Homo sapiens) (UniProt Q96RG2). The following applies: at 10 µM.
PAS domain-containing serine/threonine-protein kinase (Homo sapiens), sequence (Q96RG2 whole entry, the tested form may be a part): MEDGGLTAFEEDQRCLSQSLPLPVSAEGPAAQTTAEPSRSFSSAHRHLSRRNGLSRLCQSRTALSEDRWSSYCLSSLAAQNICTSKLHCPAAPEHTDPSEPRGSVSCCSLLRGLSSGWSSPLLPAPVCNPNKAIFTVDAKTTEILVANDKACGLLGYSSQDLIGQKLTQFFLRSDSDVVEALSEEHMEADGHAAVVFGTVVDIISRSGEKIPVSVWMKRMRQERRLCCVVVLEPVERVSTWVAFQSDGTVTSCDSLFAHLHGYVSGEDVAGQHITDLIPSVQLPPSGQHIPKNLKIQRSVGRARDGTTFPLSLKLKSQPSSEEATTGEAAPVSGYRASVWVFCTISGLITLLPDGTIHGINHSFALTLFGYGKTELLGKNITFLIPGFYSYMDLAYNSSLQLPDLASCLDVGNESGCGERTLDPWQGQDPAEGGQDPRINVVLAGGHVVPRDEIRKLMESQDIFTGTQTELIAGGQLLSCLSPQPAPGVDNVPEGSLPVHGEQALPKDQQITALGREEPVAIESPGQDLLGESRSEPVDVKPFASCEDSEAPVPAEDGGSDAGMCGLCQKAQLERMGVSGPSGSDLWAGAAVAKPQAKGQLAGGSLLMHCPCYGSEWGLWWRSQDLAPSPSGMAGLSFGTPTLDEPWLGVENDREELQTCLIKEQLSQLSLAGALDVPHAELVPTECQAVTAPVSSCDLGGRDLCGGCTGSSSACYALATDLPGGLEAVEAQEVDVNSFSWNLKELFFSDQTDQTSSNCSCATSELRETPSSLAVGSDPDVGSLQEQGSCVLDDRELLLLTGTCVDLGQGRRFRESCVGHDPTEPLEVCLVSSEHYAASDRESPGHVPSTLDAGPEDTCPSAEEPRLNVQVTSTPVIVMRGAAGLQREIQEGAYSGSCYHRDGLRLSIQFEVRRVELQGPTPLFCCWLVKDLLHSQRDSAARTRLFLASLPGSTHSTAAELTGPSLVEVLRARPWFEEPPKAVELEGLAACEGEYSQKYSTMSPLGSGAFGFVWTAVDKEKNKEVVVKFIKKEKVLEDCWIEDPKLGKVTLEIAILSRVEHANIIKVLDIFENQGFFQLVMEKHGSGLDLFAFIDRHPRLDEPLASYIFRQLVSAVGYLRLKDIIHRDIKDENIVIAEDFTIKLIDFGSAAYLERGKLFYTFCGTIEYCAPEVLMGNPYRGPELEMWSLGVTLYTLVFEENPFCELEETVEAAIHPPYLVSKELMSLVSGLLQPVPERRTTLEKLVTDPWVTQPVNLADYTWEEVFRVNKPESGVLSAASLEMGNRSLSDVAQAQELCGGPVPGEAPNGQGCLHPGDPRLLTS
For orientation: residual activity means the signal under treatment as a percentage of the control signal. For `N#Cc1c(NC(=O)c2cccc3ccccc23)sc2c1CCCC2`, the residual activity was determined as 96%.

As for `Cn1c2ccccc2c2c3c(c4c5ccccc5n(CCC#N)c4c21)CNC3=O`, the residual activity is 49%.

Turning to `O=C1NC(=O)C(c2cn(CCCO)c3ncccc23)=C1c1cnccn1`, the residual activity was determined as 89%.

With `O=C(c1ccccc1)c1ccc(N2CCOCC2)cc1O`, the residual activity was determined as 78%.

Turning to `CC(C)(C)n1nc(Cc2cccc3ccccc23)c2c(N)ncnc21`, the residual activity worked out at 71%.

On to `O=c1cc(N2CCOCC2)oc2c1ccc1ccccc12`, for which the residual activity worked out at 88%.

As for `O=C1Nc2ccccc2/C1=C\c1c(Cl)[nH]c2ccccc12`, the residual activity was found to be 67%.

Turning to `Nc1ncnc2c1c(-c1ccc(Oc3ccccc3)cc1)cn2C1CCCC1`, the residual activity is 43%.

On to `COc1cc2nccc(Oc3ccc(NC(=O)Nc4cc(C)on4)c(Cl)c3)c2cc1OC`, for which the residual activity amounted to 62%.

Turning to `Cn1sc(=O)n(Cc2ccccc2)c1=O`, the residual activity was found to be 138%.

With `CCCC(=O)Oc1ccc2[nH]c(C(=O)c3cc4ccccc4[nH]3)cc2c1`, the residual activity worked out at 84%.

For `O=C1NC(=O)c2c1c1c3ccccc3[nH]c1n1cncc21`, the residual activity was determined as 26%.

Regarding `Nc1ncnc2[nH]nc(Nc3ccc(F)cc3)c12`, the residual activity stood at 62%.

In the case of `O=C1NC(=O)C(c2c[nH]c3ccccc23)=C1c1c[nH]c2ccccc12`, the residual activity was 39%.

On to `NC(=O)Nc1sc(-c2ccc(F)cc2)cc1C(N)=O`, for which the residual activity stood at 96%.

Turning to `O=C(NC(NC(=S)Nc1ccc(F)c([N+](=O)[O-])c1)C(Cl)(Cl)Cl)C(c1ccccc1)c1ccccc1` (centres undefined), the residual activity is 75%.

As for `O=C1Nc2ccc(Cl)cc2/C1=C/c1cc(Cl)c(O)c(Cl)c1`, the residual activity came out at 29%.

Take `COc1ccc(Cl)cc1NC(=O)Nc1cc(C)nc2ccccc12`: the residual activity was 43%.

Turning to `COc1ccc2c(c1)c(C1=C(c3c[nH]c4ccccc34)C(=O)NC1=O)cn2CCCN(C)C`, the residual activity was determined as 32%.
